Test results reported in PubChem BioAssay (NCATS).
Values joined by “and” are separate entries in the source; they are usually repeats but may differ in a detail not shown here. Identical values can stand only once. Results filed as inconclusive are left out. Active and inactive are the calls of the source. Unless noted, no rule for the calls is given here.

Key:
[1] = qHTS profiling for inhibitors of Plasmodium falciparum (3D7) proliferation (AID 743322);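 also: infected erythrocytes exposed to compound for 72 h before lysis; 100% = DMSO vehicle wells and 0% = 0.29 µM artemisinin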; details: P. falciparum 3D7 proliferation; at 28.7 µM (top of the series)
Procedure, shortened: (§1)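 Parasite DNA was quantified by SYBR Green I fluorescence (ex 485, em 535 nm) after overnight lysis in saponin/Triton buffer at room temperature. Cultures at 0.3% parasitemia and 2.5% hematocrit were first exposed to compound for 72 h at 37 C; signals were normalised to artemisinin (0.29 uM) and vehicle wells.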

[2] = qHTS profiling for inhibitors of Plasmodium falciparum (DD2) proliferation (AID 743323); details: lower = more inhibition; at 28.7 µM (top of the series)
Procedure, shortened: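 P. falciparum Dd2-infected erythrocytes (0.3% parasitemia, 2.5% hematocrit) exposed 72 h at 37 C, 5% CO2. Lysis with SYBR Green, overnight at room temperature, fluorescence 485/535 nm; normalized to 0.29 uM artemisinin and DMSO.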

[3] = qHTS profiling for inhibitors of Plasmodium falciparum (HB3) proliferation (AID 743324; active = well fitted curve in the direction sought with a large enough effect; an effect the other way counts as inactive or inconclusive;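 also: 100% = DMSO vehicle wells and 0% = artemisinin-treated control wells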); details: Plasmodium falciparum HB3 blood-stage proliferation; at 28.7 µM (top of the series)
Procedure, shortened: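 SYBR Green fluorescence (485 ex/535 em) of lysed cultures, incubated overnight at room temperature in the dark, quantifies parasite DNA. Infected erythrocytes at 0.3% parasitemia and 2.5% hematocrit were exposed 72 h; values normalized to DMSO and 0.29 uM artemisinin controls.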

[4] = qHTS profiling of the MIPE4 collection as inhibitors of Plasmodium falciparum (3D7) proliferation (AID 743344);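 also: scaled between DMSO vehicle wells and 0.29 µM artemisinin as full inhibition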; details: P. falciparum 3D7 in erythrocytes, SYBR Green DNA fluorescence, 72 h; at 28.5 µM (top of the series) unless noted
Procedure, shortened: as §1

[5] = qHTS profiling of the MIPE4 collection as inhibitors of Plasmodium falciparum (DD2) proliferation (AID 743345); details: P. falciparum Dd2 in erythrocytes, SYBR Green DNA, 72 h; at 28.5 µM (top of the series) unless noted
Procedure, shortened: as §1

[6] = qHTS profiling of the MIPE4 collection as inhibitors of Plasmodium falciparum (DD2) proliferation (Rep 2) (AID 743346); details: P. falciparum Dd2 in erythrocytes, SYBR Green DNA, 72 h; at 28.5 µM (top of the series) unless noted
Procedure, shortened: as §1

[7] = qHTS profiling of the MIPE4 collection as inhibitors of Plasmodium falciparum (HB3) proliferation (AID 743347);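 also: plate controls were DMSO vehicle wells for no effect and artemisinin wells for full effect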; details: P. falciparum HB3 in erythrocytes, SYBR Green DNA, 72 h; at 28.5 µM (top of the series) unless noted
Procedure, shortened: as §1

[8] = High-throughput drug toxicity screening in the BPDCN cell line Gen2.2 (AID 1224824); details: Gen2.2 BPDCN cells; at 45.8 µM (top of the series) unless noted;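 also: cells exposed to compounds for 48 h before reading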
Procedure, shortened: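 Gen2.2, 500 cells/well, phenol red-free RPMI/10% FBS/Pen-Strep; 48 h cpd, 37 °C/5% CO2; CTG lum, 15 min RT. Norm: DMSO = 100%, bortezomib 9.2 uM final = 0%.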

[9] = qHTS assay for measurement of the activity of small molecule inhibitors on Zika virus induced Caspase-3 activity in human iPSC derived neural progenitor cells (hNPCs) (AID 1224857; active = well fitted curve in the direction sought with a large enough effect; an effect the other way counts as inactive or inconclusive; also: % of control where 0% means no effect; nearly all actives have a fitted effect of over 65% in size)
Procedure, shortened: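 Zika virus (2 FFU/cell) infection of human iPSC-derived NPCs, 6 h, following 1 h compound preincubation. Read-out: Caspase-Glo 3/7 luminescence.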

[10] = qHTS Assay for Identifying Gametocytocidal Compounds (AID 743244; active = well fitted curve in the direction sought with a large enough effect; an effect the other way counts as inactive or inconclusive; also: potency is read from the fitted curve at half-maximal effect;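 as to max response: % is scaled to controls: 0 for no effect and ±100 for the full control effect; actives lower the fluorescent signal which means gametocytes are killed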); details: P. falciparum 3D7 stage III-V gametocytes, alamarBlue, 72 h; max response: stronger effect = lower value
Procedure, shortened: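 Fluorescence at Ex 525/Em 598 nm, recorded 24 h after alamarBlue addition, reports residual metabolic activity of 3D7 gametocytes (stages III–V) following 72 h compound exposure at 37 °C, 5% CO2.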

| SMILES | remaining parasite growth % (stronger effect = lower value) [1] [%] | activity, percent of control [2] [%] | remaining proliferation (% of control), lower = more inhibition [3] [%] | parasite growth, % of DMSO control [4] [%] | parasite growth remaining, % of DMSO control (lower = more inhibition) [5] [%] | parasite growth, % of control (lower = inhibition) [6] [%] | growth, % of control [7] [%] | cell viability, % of control (lower = more cytotoxic) [8] [%] | Potency [9] | Potency [10] | max response [10] |
| --- | --- | --- | --- | --- | --- | --- | --- | --- | --- | --- | --- |
| CCOc1cc2ncc(C#N)c(Nc3ccc(F)c(Cl)c3)c2cc1NC(=O)C=CCN(C)C | -0.461 | 3.39 | 0.199 | 8.27 | 7.41 | 9.55 | 4.45 | 17.3 | inactive | – | – |
| Cc1coc2c1C(=O)C(=O)c1c-2ccc2c1CCCC2(C)C | – | – | – | 5.71 | – | 26.2 | 4.66 | 93.2 | – | – | – |
| Cn1c(=O)n(-c2ccc(C(C)(C)C#N)cc2)c2c3cc(-c4cnc5ccccc5c4)ccc3ncc21 | 1.17 | 10.2 | 1.06 | 5.06 | 7.73 | 6.52 | 2.31 | 8.42 | inactive | – | – |
| CC(C)c1ccc(Cn2ccc3c4c(N)nc(NC5CC5)nc4ccc32)cc1 | -2.55 | -1.01 | -1.47 | 4.63 | – | 15.1 | 3.42 | 3.92 | inactive | 14.8 µM (active) | – |
| COc1ccc(-n2nc(C(N)=O)c3c2C(=O)N(c2ccc(N4CCCCC4=O)cc2)CC3)cc1 | – | – | – | – | 82.6 | 61.9 | 83.4 | 150 | inactive | – | – |
| Cc1nc2ccc(CN(C)c3ccc(C(=O)N[C@@H](CCC(=O)O)C(=O)O)s3)cc2c(=O)[nH]1 | – | – | – | 211 | 106 | 54.1 | 424 | 185 | inactive | – | 16% (inactive) and -8.64% (inactive) |
| CC(=O)Nc1nc(C)c(-c2ccc(Cl)c(S(=O)(=O)NCCO)c2)s1 | – | – | – | 4.79 | 7.49 | 10 | 2.77 | 17.8 | – | – | – |
| CCCCCN(CCC12CC3CC(CC(C3)C1)C2)C(=O)NCCCc1ccncc1 | 7.44 | 32.6 | 7.47 | – | – | 13.6 | 6.74 | 111 | – | – | – |
| COc1ccc(-c2cc3c(C)nc(N)nc3n(C3CCC(OCCO)CC3)c2=O)cn1 (stereo unspecified) | – | – | – | 5.2 | 7.58 | 7.09 | 3.04 | 9.04 | inactive | – | – |
| Cc1ccc(CN2CCNCC2)cc1NC(=O)CNc1ccc(F)c(F)c1 | – | – | – | – | 103 | 63 | 60.8 | 124 | inactive | – | – |
| Cn1cc(-c2[nH]c3cc(NC(=O)[C@H](N)C4CCCCC4)cc4c3c2C=NNC4=O)cn1 | -2.18 | -0.309 | -1.93 | – | 5.92 | 4.04 | 2.91 | 28.9 | inactive | 23.5 µM (active) | – |
| COc1cc(C(=O)NS(=O)(=O)c2ccccc2C)ccc1Cc1cn(C)c2ccc(NC(=O)OC3CCCC3)cc12 | – | – | – | 5.96 | 7.78 | 16.7 | 7.01 | 13 | inactive | – | 2.7% (inactive) |
